# Assay results published in PubChem BioAssay AID1851 (National Center for Advancing Translational Sciences (NCATS), 2009).
# Out of some 16,000 compounds screened, about 5,700 (36%) were called active. Roughly 24% stayed inconclusive and do not appear here. Calls follow the shape of the dose curve; as a rule, active = well fitted curve in the direction sought with a large enough effect; inconclusive = small, poorly fitted or top-dose-only effect, or effect the other way; inactive = no such curve, though single readings can be large or run the other way. The list shows a part of the results. Peptide text beside a SMILES is read from it. * marks the point of attachment. Cbz = O=C(OCc1ccccc1)*
# Target: Cytochrome P450 1A2 (Homo sapiens) (UniProt P05177)
# Assay: Cytochrome panel assay with activity outcomes
# Conditions: recombinant CYP, pro-luciferin dealkylation, luminescence, p450-cyp1a2; series mostly up to 57.1 µM; activity, negative = inhibition: at the top concentration
# % is scaled to controls: 0 for no effect and ±100 for the full control effect.
# Sequence of Cytochrome P450 1A2 (Homo sapiens) (P05177 whole entry, looked up): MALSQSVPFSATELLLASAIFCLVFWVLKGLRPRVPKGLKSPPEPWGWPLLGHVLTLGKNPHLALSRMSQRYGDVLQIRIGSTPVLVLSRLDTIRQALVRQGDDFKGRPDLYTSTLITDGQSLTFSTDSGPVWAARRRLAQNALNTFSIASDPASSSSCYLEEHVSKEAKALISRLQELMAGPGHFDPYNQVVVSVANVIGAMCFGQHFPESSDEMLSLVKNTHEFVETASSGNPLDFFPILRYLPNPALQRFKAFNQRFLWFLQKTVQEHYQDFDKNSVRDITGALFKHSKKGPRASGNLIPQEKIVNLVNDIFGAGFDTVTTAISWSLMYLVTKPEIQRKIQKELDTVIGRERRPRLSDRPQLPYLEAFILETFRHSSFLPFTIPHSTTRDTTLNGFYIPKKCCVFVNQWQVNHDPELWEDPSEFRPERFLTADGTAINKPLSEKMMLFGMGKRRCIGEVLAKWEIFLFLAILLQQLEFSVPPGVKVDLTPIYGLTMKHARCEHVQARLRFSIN
Compound,"activity, negative = inhibition",AC50
Cc1cc(=O)oc(C)c1C(=O)NCc1ccccn1,–,12.6 µM (active)
CCN(CC)CCNC(=O)Cn1nc(-c2ccc(C)cc2)ccc1=O,-5.38% (inactive),–
O=C(c1ccccc1)c1ccc2nc(-c3ccc(NC(=O)c4ccccc4F)cc3)[nH]c2c1,-13.1% (inactive),–
O=C(c1cnccn1)N1CCC2(CC1)CCN(c1ccccc1)CC2,-10.3% (inactive),–
Cc1nn(C(=O)c2ccco2)c(C)c1Sc1ccccc1,–,15.8 µM (active)
c1ccc(Cc2nnc(Sc3ccccc3)c3ccccc23)cc1,–,17.8 µM (active)
Cc1sc(NC(=O)c2ccccc2)c(C(=O)NCCN(C)C)c1C,–,11.2 µM (active)
COCCn1c(=O)c(-c2ccc(Cl)cc2)nc2cncnc21,–,0.2 µM (active)
C[C@]12CC[C@H]3c4ccc(OC[C@H]5CO5)cc4CC[C@H]3[C@H]1CC[C@@H]2O,-8.48% [at 11.4 µM] (inactive),–
COc1ccc(C(=O)NNC(=O)Cc2ccc(-c3ccccc3)cc2)cc1OC,-20.2% (inactive),–
CCCC(=O)Nc1nc(-c2ccc3c(c2)CCN3S(C)(=O)=O)cs1,-3.69% (inactive),–
CC(C)(C)c1ccc(S(=O)(=O)/C=C\C#N)cc1,–,1.58 µM (active)
CN(CC[C@@H](Oc1ccc(-c2ccccc2)cc1)c1ccc(F)cc1)CC(=O)O,-21% (inactive),–
COC(=O)C/C=C\[C@@H](C)[C@@H](/C=N\O[C@@H](C)CN1CCCc2nc(C)c(C)cc21)NS(=O)(=O)c1ccc(C)cc1,-5.78% [at 11.4 µM] (inactive),–
Cc1cccc(N(CC(=O)N2CCOCC2)S(C)(=O)=O)c1,16.1% (inactive),–
C=C(C)CNCCN,2.24% [at 2.29 µM] (inactive),–
CN1C(=O)OC(C)(C)C1=O,-1.91% [at 25.6 µM] (inactive),–
CN[C@@H]1NC(=O)c2ccccc2N1Cc1ccc(F)cc1,-7.56% [at 2.29 µM] (inactive),–
O=C1CCCCC(=O)c2ccccc2N1,-0.404% (inactive),–
CCc1c(O)nc2sc3ccccc3n2c1=O,–,15.8 µM (active)
CC[C@@H]1CC(=O)N(SC[C@H](N)C(=O)O)C1=O,-14.7% [at 11.4 µM] (inactive),–
Cn1c(=O)cc(SCC(=O)NCCCN2CCOCC2)c2ccc(Cl)cc21,-14.7% (inactive),–
COCCn1c(=O)c(-c2ccc(OC)cc2)nc2cnc(OC)nc21,–,3.16 µM (active)

Compound,"activity, negative = inhibition",AC50
Cc1ccc2c(c1)nnn2C1CCN(S(=O)(=O)c2ccc(C(=O)N3C(C)CCCC3C)cc2)CC1 (stereo not given),-30.6% (inactive),–
CN1c2ccccc2C(O)=C(C(=O)Nc2ccccc2)S1(=O)=O,22.2% (inactive),–
O=C(N/N=C/c1ccc(OCc2ccccc2)cc1)c1cccs1,–,3.16 µM (active)
CC(=C\C(=O)O)/C(=C/c1ccccc1)C(=O)O,-20.1% (inactive),–
COC(Cc1nnc(SC)n1-c1ccc(Cl)cc1)OC,20% (inactive),–
COc1ccc(C(=O)NCC(c2ccc(F)cc2)N2CCOCC2)cc1S(=O)(=O)N1CCCC1 (stereo not given),–,10 µM (active)
Clc1ccc(CSc2nnc(-c3cccnc3)o2)cc1,–,3.55 µM (active)
Cc1ccc(Sc2cc(Cl)nc(N)n2)cc1,-23.8% (inactive),–
CC1(C)CCC2=C(O1)c1ccccc1C(=O)C2=O,–,3.98 µM (active)
Cc1nnc(S(=O)(=O)c2ccc(N=Nc3c(N)nc(N)nc3N)cc2)s1,-10.2% [at 2.29 µM] (inactive),–
Cc1nc(CN2CCCCC2)c(O)c(=O)[nH]1,-7.06% [at 11.4 µM] (inactive),–
Cc1cc(C)n(-c2ccc(Cl)c(C(=O)O)n2)n1,-1.29% (inactive),–
CCc1nc(SCC(=O)NCCc2ccccc2)c2oc3ccccc3c2n1,–,1.58 µM (active)
c1ccc2c(CSCCc3ccncc3)cccc2c1,–,0.178 µM (active)
O=S(=O)(c1ccc(Cl)cc1)c1cnc(-c2cccnc2)nc1-c1ccccc1,-29.7% (inactive),–
CC(C)[C@H](NC(=O)OCc1ccccc1)C(=O)N[C@H](C=O)Cc1ccccc1 (Cbz-Val-Phe-aldehyde),-20.6% (inactive),–
O=C(NNC(=O)c1ccccc1-n1cccc1)c1ccccc1,-15% (inactive),–
Cc1cc(C)n2nc(SCc3cc(=O)oc4ccc5ccccc5c34)nc2n1,–,5.62 µM (active)
Cc1nn(C)c(C(=O)NNC(=S)Nc2ccc(Cl)cc2)c1[N+](=O)[O-],-6.63% (inactive),–
CC(C)OC(=O)c1nnn(-c2nonc2N)c1CSc1ccccn1,–,1.78 µM (active)
Cc1c(C#N)c(=O)oc2ccc3ccccc3c12,–,0.126 µM (active)
C#CCCCO/N=C1/C[C@@H](O)[C@@H](O)[C@@H]2[C@@H]3C(=O)N(CC)C(=O)[C@H]3CC[C@H]12,-27.8% [at 11.4 µM] (inactive),–
